Measured values reported in PubChem BioAssay (EPA / NIEHS).
Values joined by “and” are separate entries in the source; they are usually repeats but may differ in a detail not shown here. Identical values can stand only once. Some compounds were tested as several samples or in several runs, with calls that do not always agree. Active and inactive are the calls of the source. The calls were made as follows: active = hit-call score of the fitted dose curve at least 0.9, where 1 is the maximum; inactive = score below 0.9.

These compounds were tested on E-selectin (Homo sapiens) (UniProt P16581) (assay: BSK_3C_Eselectin: BioMAP Diversity Plus: 3C Assay for Eselectin Biomarker Activity (AID 2283015)). Settings: primary human endothelial cells (HUVEC); actives raise or lower the signal.
Chain of E-selectin (Homo sapiens) (P16581 whole entry, looked up): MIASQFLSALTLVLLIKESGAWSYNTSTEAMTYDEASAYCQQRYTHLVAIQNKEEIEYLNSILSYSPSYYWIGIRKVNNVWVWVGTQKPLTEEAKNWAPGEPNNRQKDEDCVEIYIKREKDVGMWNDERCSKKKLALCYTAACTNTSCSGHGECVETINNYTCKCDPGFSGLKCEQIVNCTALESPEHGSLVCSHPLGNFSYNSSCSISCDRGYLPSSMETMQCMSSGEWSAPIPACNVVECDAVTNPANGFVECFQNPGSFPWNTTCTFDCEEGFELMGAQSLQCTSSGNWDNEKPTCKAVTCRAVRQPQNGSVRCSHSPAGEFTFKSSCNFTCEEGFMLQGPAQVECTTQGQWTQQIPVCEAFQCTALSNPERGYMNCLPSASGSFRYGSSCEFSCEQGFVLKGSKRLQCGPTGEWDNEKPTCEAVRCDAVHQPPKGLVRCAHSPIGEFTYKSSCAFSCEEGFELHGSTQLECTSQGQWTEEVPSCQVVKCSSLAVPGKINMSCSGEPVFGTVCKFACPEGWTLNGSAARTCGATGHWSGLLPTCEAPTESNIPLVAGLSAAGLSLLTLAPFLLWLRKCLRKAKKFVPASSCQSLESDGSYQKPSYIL
Procedure: BSK_3C is a cell-based, multiplexed-readout assay that uses umbilical vein endothelium, a human vascular primary cell, with measurements taken at 24 hours after chemical dosing in a 96-well plate.BSK_3C_Eselectin is an assay component measured in the BSK_3C assay. It measures E-selectin antibody related to regulation of gene expression using ELISA technology.Data from the assay component BSK_3C_Eselectin was analyzed into 1 assay endpoint. This assay endpoint, BSK_3C_Eselectin, was analyzed with bidirectional fitting relative to DMSO as the negative control and baseline of activity. Using a type of binding reporter, gain or loss-of-signal activity can be used to understand changes in the signaling as they relate to the gene SELE. Furthermore, this assay endpoint can be referred to as a primary readout, because this assay has produced multiple assay endpoints where this one serves a signaling function. To generalize the intended target to other relatable targets, this assay endpoint is annotated to the cell adhesion molecules intended target family, where the subfamily is selectins.
The levels of cell surface (or secreted, indicated by the prefix "s") biomarker endpoints were measured by ELISA. Overt cytotoxicity to cells in confluent adherent cultures (all systems other than the BT system) was assessed by measuring total protein levels using sulforhodamine B (SRB) staining in parallel cultures at the time of biomarker measurements, indicated as SRB endpoints. For proliferation assays for adherent cell types, individual cell types are cultured at sub-confluence and relative cell numbers quantified by SRB staining at time points optimized for each system (48 h: 3C and CASM3C systems; 72 h: BT and HDF3CGF systems; 96 h: SAg system). SRB was performed by staining cells with 0.1% SRB after fixation with 10% TCA and reading wells at 560 nm.Viability and proliferation of PBMC (T cells) was quantified by Alamar Blue reduction for the SAg and BT systems. For PBMC viability (referred to as PBMC Cytotoxicity within the assay endpoint names), cells were plated (75,000/well in a 96-well plate) and then chemical samples added for 1 h before addition of activators, SEB and TSST-1 (20 ng/mL final concentration each). Cells were incubated for 90 h. Then, Alamar Blue (20 uL/well) (Invitrogen, Cat DAL1100) was added for 6 h, and the plates were read with a fluorescence microplate reader at 546/580 nm (excitation/emission). For PBMC proliferation, cells were plated and activated as above but incubated for only 16 h prior to addition of Alamar Blue. Plates were read after 6 h.

outcome, inactive:
COc1cc(CNC(=O)CCCC/C=C/C(C)C)ccc1O
CCCCCCCCCC/C=C/C1CC(=O)OC1=O (stereo not drawn)
CCCCCCC(O)CCCCCCCCCCC(=O)OC (stereo not drawn)
CCC(C)=NO
C1CN(CCOCCN2CCOCC2)CCO1
CN(C)Cc1cc(C(C)(C)C)c(O)c(C(C)(C)C)c1
CCC[Si](OC(C)=O)(OC(C)=O)OC(C)=O
CN(C)CCC(c1ccc(Cl)cc1)c1ccccn1 (stereo not drawn)
O=[N+]([O-])c1cc(S(=O)(=O)Nc2ccccc2)ccc1Nc1ccccc1
O=C(C(=O)c1ccccc1)c1ccccc1
CC(C)C1OCCN1CCOC(=O)NCCCCCCNC(=O)OCCN1CCOC1C(C)C (stereo not drawn)
Cc1c(C(N)=O)cc([N+](=O)[O-])cc1[N+](=O)[O-]
Sc1nc2ccccc2s1
CC[N+](CC)(CC(=O)Nc1c(C)cccc1C)Cc1ccccc1
CC[N+](CC)(CC(=O)Nc1c(C)cccc1C)Cc1ccccc1 (tested in a mixture with another compound)
Oc1cccc2ccccc12
Cc1cccnc1
Cc1cc(-n2nc3ccc(Cl)cc3n2)c(O)c(C(C)(C)C)c1
COc1ccccc1Oc1c(NS(=O)(=O)c2ccc(C(C)(C)C)cc2)nc(-c2ncccn2)nc1OCCO
COc1ccc(C(=O)c2ccccc2O)c(O)c1

AC50, active:
CCCCCCCCCCCCCCCCCC[N+](C)(C)C 5 µM
O=[N+]([O-])c1cc(S(=O)(=O)Nc2ccccc2)ccc1Nc1ccccc1 13.3 µM
COC(=O)/C=C\C(=O)OC 13.6 µM
CCCCC(CC)COC(=O)C=Cc1ccc(OC)cc1 (stereo not drawn) 27.5 µM and 11.4 µM
CN(C)c1ccc(C(c2ccccc2)c2ccc(N(C)C)cc2)cc1 3.29 µM
CCCCCCCCCCC1CO1 (stereo not drawn) 34.8 µM
CC(C)CC(=O)CC(C)CC(C)C (stereo not drawn) 34.6 µM
OC(C(F)(F)F)(C(F)(F)F)C(O)(C(F)(F)F)C(F)(F)F 21.5 µM and 30 µM
